Compound activity as filed in PubChem BioAssay.
In the library only some 7.1% were active in any assay of this set; here they are far more common.
LASV entry inh: qHTS for Inhibitors of binding or entry into cells for Lassa Virus. Lassa virus pseudotyped entry inhibition, cell-based qHTS. 18,000 tested, 4.1% active. Potency, µM (series often up to 49.2 µM), actives largely listed as inhibitors
Marburg entry: qHTS for Inhibitors of binding or entry into cells for Marburg Virus; 18,000 tested, 6.5% active; AID 720532, 2013; Marburg virus pseudotype entry/binding inhibition, cell-based; Potency, µM (series often up to 49.2 µM), usual class: inhibitors
A number is an active result; - = inactive; ? = inconclusive; . = not tested or not shown; ! = not confirmed by another sample; [ ] = remark or other dose. Calls come from the whole dose curve; tested in HEK293 cells.

SMILES	LASV entry inh	Marburg entry
COc1ccc(Nc2nccc(NCCO)n2)cc1	-	-
CCCCCCCc1cc2ccccc2c2c(C(=O)OC)cc(C(=O)OC)n12	-[8.59 µM]	-[8.59 µM]
OC(CCN1CCCC1)(c1ccccc1)C1CCCCC1 (stereo not given)	-	15.8µM
CC[C@@H](C)[C@H](NS(=O)(=O)c1ccc(F)cc1Br)C(=O)OC	-	-
C=CCN1c2ccccc2[C@]23CCC(=O)N(CCOC)C2=NC(C(=O)OC)=C(C(=O)OC)[C@H]13	-[8.59 µM]	-[8.59 µM]
CCC[C@H]1CN(c2ccc(Br)cc2)C(=O)[C@H]1CC(=O)NC	-	-
COc1ccc2[nH]c3c(c2c1)CCN=C3C	-	?
CCCCCCN1C[C@@H](O)[C@H](n2cc(-c3ccc(F)cc3)nn2)C[C@H]1c1ccc(C)cc1	-	?
CC(C)=CCCC(C)=CCON=C1C[C@@H](O)[C@@H](O)[C@@H]2[C@H]3C(=O)N(Cc4ccc5c(c4)OCO5)C(=O)[C@@H]3CC[C@@H]12	.	-[8.59 µM]
C[C@]12CC[C@H](OS(=O)(=O)O)CC1=CC[C@@H]1[C@@H]2CC[C@]2(C)C(=O)CC[C@@H]12	-	-
C=CC[C@]1(C(=O)OC)C=C[C@H](C)[C@@H](c2ccccc2)N1C(=O)C(F)(F)F	-[8.59 µM]	-[8.59 µM]
COc1ccc(CN2CCOc3c(cc(-c4ccc(OC)nn4)cc3OC)C2)c(O)c1	-	-
COc1ccc(CNc2cc(-c3ccccc3CN(C)C)ncn2)c(OC)c1	-	10µM
C=CCc1cccc(/C=N/NC(=O)CN2CCN(Cc3ccccc3)CC2)c1O	13µM	?
F/C(COc1ccc2c(c1)[nH]c1ccccc12)=C1/CN2CCC1CC2	?	12.6µM
CCN1C(=O)[C@@H]2[C@H]3[C@H](O)[C@H](O)CC(=NO[C@@H](C)c4cc(-c5c(C)cc(C)cc5C)no4)[C@@H]3CC[C@H]2C1=O	-[8.59 µM]	-[8.59 µM]
COc1ccc([C@]23Cc4ccccc4[C@H](O2)c2c(cc(-c4ccccc4)oc2=O)O3)cc1	-[8.59 µM]	-[8.59 µM]
CC#CCN1C(=O)NC(c2ccccc2)C(C#N)=C1C (stereo not given)	-[8.59 µM]	-[8.59 µM]
COc1ccc(C2CC(=O)c3ccc(OC)cc3O2)cc1 (stereo not given)	-	-
NC(N)=NCCNS(=O)(=O)c1cccc2cnccc12	-	-
CCCCCCCCC(=O)NCc1ccc(O)c(OC)c1	-	-
O=C1C[C@@H](c2ccc(O)c(O)c2)Oc2c1ccc(O[C@@H]1O[C@H](CO)[C@@H](O)[C@H](O)[C@H]1O)c2O	-	?
C=CC(C1=CC(=O)C(OC)=CC1=O)c1ccc(OC)cc1 (stereo not given)	-	?
C#CC1(O)C(OC)=CC2C(=O)C1C(c1ccccc1)C2C (stereo not given)	.	-[8.59 µM]
O=S1(=O)CCSCCN1Cc1cc(F)ccc1Br	-	-
SMILES	LASV entry inh	Marburg entry
CO[C@H]1[C@H](NC(=O)c2ccsc2)c2ccccc2C12CCN(Cc1cc(Cl)ccc1O)CC2	-	14µM
CNc1ccc2oc(C[C@@H]3OC4(CC[C@@H]3C)O[C@H](C(C)C(=O)c3ccc[nH]3)[C@H](C)C[C@H]4C)nc2c1C(=O)O (stereo not given in full)	?	5.6µM
CC(C)C1C(=O)N(Cc2cn(CCC3OCCCO3)nn2)CCS(=O)(=O)N1Cc1ccc(-c2ccccc2)cc1 (stereo not given)	.	-
C=CC[N@@+]12CC[C@@]34c5ccccc5N5/C=C6/[C@H]7C[C@H]8[C@@]9(CC[N@@+]8(CC=C)C/C7=C/CO)c7ccccc7N(/C=C(/[C@@H](C[C@@H]31)/C(=C\CO)C2)[C@H]54)[C@@H]69	-	-
COc1cccc(C(=O)N(Cc2cc3ccc(C)cc3nc2N(C)C)C2CC2)c1OC	5.01µM	3.98µM
CC(C)[C@@]1(NC(=O)[C@@H]2C[C@H]3c4cccc5[nH]cc(c45)C[C@@H]3N(C)C2)O[C@@]2(O)[C@H]3CCCN3C(=O)[C@H](Cc3ccccc3)N2C1=O	-	22µM!
c1ccc(CCc2nc(-c3ccccc3)oc2Nc2ccc3ccccc3c2)cc1	-[8.59 µM]	-[8.59 µM]
COC(=O)C1=C(C)N(Cc2ccccc2)C(=NCCc2ccccn2)NC1c1cccc(F)c1 (stereo not given)	-[8.59 µM]	-[8.59 µM]
CCCCCCCCCCCCOCCOCCOCCOCCO	-	-
Oc1cc(O)cc(/C=C/c2ccc(O)c(O)c2)c1	22.4µM	20µM!
O=C(OCc1cn([C@H]2C[C@H](c3ccccc3)N(C(=O)C3CCCCC3)C[C@H]2O)nn1)c1ccccc1	-	-
O=C(/C=C/c1ccc(O)c(O)c1)c1ccc(O[C@@H]2O[C@H](CO)[C@@H](O)[C@H](O)[C@H]2O)c(O)c1O	-	3.2µM
CCOC(=O)C1=CN(CCNC(=O)OC(C)(C)C)C(=O)NC1c1ccccc1 (stereo not given)	-[8.59 µM]	-[8.59 µM]
C=CCCCN1C(=O)NC(c2ccccc2)C(C(=O)OC)=C1C (stereo not given)	-[8.59 µM]	-[8.59 µM]
CC=COC(=O)N[C@@H](c1ccccc1)[C@]1(C(C)=O)CCCC1=O	.	-[8.59 µM]
OC[C@H]1O[C@@H](n2cnc3c(NC4CCCC4)nc(Cl)nc32)[C@H](O)[C@@H]1O	-	-
COc1cccc(-c2cc(=O)c3cc(NC(=O)c4ccc(Cl)cc4)ccc3[nH]2)c1	-	?
CCn1c(-c2nonc2N)nc2ccc(F)cc21	-	?
CCOC(=O)NN=C1C[C@@H](O)[C@@H](O)[C@@H]2[C@H]3C(=O)N(Cc4ccc5c(c4)OCO5)C(=O)[C@@H]3CC[C@H]12	-[8.59 µM]	-[8.59 µM]
CC(C)=CCCC1(C)C=Cc2c(O)c3c(c(CC=C(C)C)c2O1)OC12C(CC4CC1C(C)(C)OC2(C/C=C(/C)C(=O)O)C4O)C3=O (stereo not given)	10µM	-
COc1cc2c(cc1OC)[C@@H]1O[C@](CCCCN3C(=O)c4ccccc4C3=O)(C2)OC2=C1C(=O)CC(C)(C)C2	-[8.59 µM]	-[8.59 µM]
O=C1NC(=O)c2c1c1c3ccccc3[nH]c1c1[nH]c3ccccc3c21	-	?
Nc1ccc2cc3ccc(N)cc3nc2c1	25µM	10µM
OC[C@H]1O[C@@H](n2cnc3c(NCc4ccccc4)ncnc32)[C@H](O)[C@@H]1O	?	28µM
O=C(c1ccc(N2CCC(NCCCn3ncc4ccccc43)CC2)cc1)N1CCc2ccccc2C1	?	20µM
SMILES	LASV entry inh	Marburg entry
C[C@@H]1[C@H]2CC[C@@H]3[C@@H]4CC=C5C[C@@H](N(C)C)CC[C@]5(C)[C@@H]4CC[C@@]32CN1C	-	5.62µM
CC(C)[C@@H]1CC[C@@H](C)C[C@H]1OC(=O)c1ccccc1O	-	-
Cc1cc(O)cc(C)c1C=Cc1cncc(-c2nn[nH]n2)c1	-	-
O=S1(=O)c2cccc(Cl)c2OC[C@H](c2ccccc2)N1Cc1ccc(F)cc1F	-	?
C[C@@H]1N[S+](=O)([O-])c2c(F)cccc2O[C@H]1c1ccccc1	-	-
C=CCCCC=C(C)[C@H](OCc1ccc(OC)cc1)[C@H](CCC=C(C)C(N)=O)OC	-[8.59 µM]	-[8.59 µM]
C=C(CO[C@@H]1C=C[C@@H](c2ccccc2)O[C@@H]1CO)c1ccccc1	-[8.59 µM]	-[8.59 µM]
COC(=O)C1=C(C)N(CC2CC2)C(=O)NC1c1ccc(Br)cc1 (stereo not given)	-[8.59 µM]	-[8.59 µM]
O=C(/C=C/c1ccc(O)c(O)c1)OC(Cc1ccc(O)c(O)c1)C(=O)O (stereo not given)	-	8.91µM
CCSc1ccc2c(c1)N(CCCN1CCN(C)CC1)c1ccccc1S2	-	?
CCN(CC)CCCCNc1ncc2cc(-c3cc(OC)cc(OC)c3)c(NC(=O)NC(C)(C)C)nc2n1	13µM	1.1µM
CCn1c(-c2nonc2N)nc2c(C#CC(C)(C)O)nc(OCCNC)cc21	.	13µM
FC(F)(F)c1cccc(N2CCNCC2)c1	28µM	28µM
CN(C)CCC(c1ccc(Br)cc1)c1ccccn1 (stereo not given)	-	10µM
CCC(Oc1ccc(Cl)cc1)C(=O)OC1CC2CCC(C1)N2C (stereo not given)	?	6.3µM
COc1ccc(OC)c(-c2ccc(O)c(CN3CCc4c([nH]c5ccccc45)C3)c2)c1	?	12.6µM
S=C=Nc1cccc(C2(N3CCCCC3)CCCCC2)c1	14µM	?
COc1cc(C(CC2=CCCCC2)NC(=O)C(F)(F)F)cc(OC)c1OC (stereo not given)	-[8.59 µM]	-[8.59 µM]
